Among the data in PubChem BioAssay (Tox21) are Potency and activation values, retold here.

Inconclusive results are not listed. Entries that show only a call come without a potency. More than one record can exist for a structure, and the calls need not agree. Active and inactive are the calls of the source. The call rests on the fitted dose curve.
Potency means the concentration at half of the fitted maximal effect.

The target in this assay is Progesterone receptor (Homo sapiens) (UniProt P06401). Put plainly: qHTS assay to identify small molecule agonists of the progesterone receptor (PR) signaling pathway (AID 1346784). Further: nearly all actives have a fitted effect of over 30% in size. The note with it: PR-UAS-bla HEK293T, beta-lactamase FRET ratio, 16 h; series mostly up to 92.4 µM. The text has this: U.S. Tox21 Program National Center for Advancing Translational Sciences [NCATS] NIH Chemical Genomics Center [NCGC] U.S. Environmental Protection Agency [EPA] National Institutes of Environmental Health Sciences [NIEHS] National Toxicology Program [NTP] U.S. Food and Drug Administration [FDA] […] Endocrine disrupting chemicals (EDCs) and their interactions with steroid hormone receptors like PR causes disruption of normal endocrine function. To identify the compounds that activate PR signaling, a PR-UAS-bla GripTite cell line i.e. PR-UAS-bla HEK 293T (Invitrogen, Carlsbad, CA, USA) containing a beta-lactamase reporter gene under the control of an Upstream Activator Sequence (UAS) was used to screen Tox21 10K compound library.
Sequence of Progesterone receptor (Homo sapiens) (P06401 whole entry, looked up): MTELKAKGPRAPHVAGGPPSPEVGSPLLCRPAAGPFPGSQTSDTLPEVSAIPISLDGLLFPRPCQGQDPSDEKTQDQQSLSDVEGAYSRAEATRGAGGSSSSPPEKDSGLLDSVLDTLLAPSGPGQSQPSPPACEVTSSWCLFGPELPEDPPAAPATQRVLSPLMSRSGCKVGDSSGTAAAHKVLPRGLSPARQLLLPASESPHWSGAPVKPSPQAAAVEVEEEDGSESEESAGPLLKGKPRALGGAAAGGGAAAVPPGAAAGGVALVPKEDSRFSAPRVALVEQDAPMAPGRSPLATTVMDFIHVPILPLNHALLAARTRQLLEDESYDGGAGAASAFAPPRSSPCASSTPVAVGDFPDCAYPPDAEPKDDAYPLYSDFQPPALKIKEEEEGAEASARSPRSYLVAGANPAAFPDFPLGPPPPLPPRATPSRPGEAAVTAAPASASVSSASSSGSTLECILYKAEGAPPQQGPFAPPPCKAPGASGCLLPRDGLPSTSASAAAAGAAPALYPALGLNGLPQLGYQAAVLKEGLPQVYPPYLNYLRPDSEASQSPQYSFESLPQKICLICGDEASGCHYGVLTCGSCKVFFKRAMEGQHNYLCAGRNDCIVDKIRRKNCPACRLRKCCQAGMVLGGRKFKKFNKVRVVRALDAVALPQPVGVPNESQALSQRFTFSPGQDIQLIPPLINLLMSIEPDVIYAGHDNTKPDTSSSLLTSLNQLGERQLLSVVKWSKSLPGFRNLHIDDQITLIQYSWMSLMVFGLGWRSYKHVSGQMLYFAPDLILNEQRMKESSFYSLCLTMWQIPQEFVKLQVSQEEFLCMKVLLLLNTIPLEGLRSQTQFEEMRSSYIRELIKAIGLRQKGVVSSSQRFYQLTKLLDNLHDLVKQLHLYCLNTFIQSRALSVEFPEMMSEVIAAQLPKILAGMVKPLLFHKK
Tox21 Assay Protocol Summary: PR-UAS-bla HEK 293T cells were dispensed at 3,000 cells/5 uL of assay medium containing 2% charcoal stripped FBS per well into black wall/clear-bottom 1536-well plates using a Multidrop Combi (ThermoFisher Scientific, Waltham, MA) dispenser. After the assay plates were incubated at a 37C and 5% CO2 for 6hr, 23 nL of compounds dissolved in DMSO, positive controls or DMSO only was transferred to the assay plate by a Pintool station (Kalypsys, San Diego, CA). The plates were incubated at 37C and 5% CO2 for 16hr. Then 1 uL of LiveBLAzer B/G FRET substrate was added using a BioRAPTR FRD (Flying Reagent Dispenser, Aurora Discovery, San Diego, CA). After the plates were incubated at room temperature for 2 hours, fluorescence intensity was measured by an Envision plate reader (PerkinElmer, Shelton, CT).
As for `CCCCCC(N)=O`, the Potency entry is “inactive”.
For the compound `c1c[nH]cn1`, the Potency entry was “inactive”.
Take `O=C(O)[C@H](O)[C@@H](O)[C@H](O)[C@H](O)CO`: the activation is -0.268% [at 3.27 µM] (inactive) and the Potency was 2430 nM (active).
For `CN(C)CCC(c1ccccc1)c1ccccn1` (stereo not given), the Potency entry was “inactive”.
On the same count and under the same terms, the same measure for `CCCSc1ccc2nc(NC(=O)OC)[nH]c2c1`: “inactive”.
On the same count and under the same terms, the same measure for `CC(=O)CC(=O)Nc1ccccc1`: “inactive”; for `ON=C1CCCCC1`: “inactive”.
Same read-out and setting: in the case of `C[Si](O[Si](C)(C)C)O[Si](C)(C)C` it was “inactive”.
For `CN(C)CCOCCN(C)C`, the Potency entry is “inactive”.
The same measure, in the same setting: in the case of `OCc1cccnc1` it was “inactive”; in that of `O=C(O)CCCCCCCCCCC(=O)O`, “inactive”; in that of `CCCCC(CC)CO` (stereo not given), “inactive”.
Same read-out and setting: the same measure for `CCCCCCCCCCCCc1ccccc1`: “inactive”; for `c1ccc2scnc2c1`: “inactive”; for `CCCCCOC(C)=O`: “inactive”.
Still for that read-out and setting: in the case of `c1ccc2c(c1)ccc1ccccc12` it was “inactive”; in that of `O=c1[nH]nnc2ccccc12`, “inactive”.
For `CC(C)(N)CO`, the Potency result is “inactive”.
The same measure, in the same setting: the same measure for `CCC(O)OCCCOC` (stereo not given): “inactive”.
Still for that read-out and setting: the same measure for `CC(=O)c1ccccc1`: “inactive”.
As for `CCN(CC)CCCC(C)Nc1ccnc2cc(Cl)ccc12` (stereo not given), the activation is -0.551% [at 19 µM] (inactive) and the Potency was 119 nM (active).
Take `CC[C@H](C)C(=O)O[C@H]1C[C@@H](C)C=C2C=C[C@H](C)[C@H](CC[C@@H]3C[C@@H](O)CC(=O)O3)[C@H]21`: the Potency entry was “inactive”.
Same read-out and setting: the same measure for `O=[N+]([O-])c1ccc(/C=C/c2ccc([N+](=O)[O-])cc2S(=O)(=O)O)c(S(=O)(=O)O)c1`: “inactive”; for `CCCCCCCCCCCCCCO`: “inactive”.
On the same count and under the same terms, the same measure for `C[C@H]1C[C@H]2[C@@H]3CCC4=CC(=O)C=C[C@]4(C)[C@@]3(F)[C@@H](O)C[C@]2(C)[C@@]1(O)C(=O)CO`: 11900 nM (active).
The same measure, in the same setting: the same measure for `CC1=CC(=O)NS(=O)(=O)O1`: “inactive”; for `CCCCCCCCCC`: “inactive”.
As for `O=C(Oc1ccccc1)c1ccccc1`, the Potency entry was “inactive”.
Same read-out and setting: in the case of `C/C=C1/CC2C=CC1C2` (stereo not given) it was “inactive”.
Same read-out and setting: in the case of `O=C(O)CC(C(=O)O)C(CC(=O)O)C(=O)O` (stereo not given) it was “inactive”.
For the compound `COc1ccc2cc([C@H](C)C(=O)O)ccc2c1`, the Potency result was “inactive”.
Still for that read-out and setting: the same measure for `CSCCC=O`: “inactive”.
Still for that read-out and setting: the same measure for `Cc1ccc(S(N)(=O)=O)cc1`: “inactive”; for `CC1CCC2CC1C2(C)C` (stereo not given): “inactive”.
`C=C(C)C(=O)OCCOCCOCCOC(=O)C(=C)C`: the Potency result was “inactive”.
As to `CCCCCCCCCCCCOCCO`, the Potency result was “inactive”.
Consider `COc1ccc(Cl)cc1C(=O)NCCc1ccc(S(=O)(=O)NC(=O)NC2CCCCC2)cc1`, for which the Potency result is “inactive”.
For `O=c1[nH]c(=O)n([C@H]2C[C@H](O)[C@@H](CO)O2)cc1Br`, the Potency entry was “inactive”.
